# In PubChem BioAssay (NCATS):
# Where “and” joins values, the source holds several entries; their conditions need not be identical. Equal entries are not always repeated. Calls of active or inactive are those of the source. Calls come from the whole dose curve.
# Assay: qHTS drug screen for cell cycle checkpoint inhibitors in PARPi-resistant BRCA-mutant ovarian cancer cell lines. (AID 1963452)
# Conditions: PEO1/OlaR viability, CellTiter-Glo luminescence, 96 h
# How it was run: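 PEO1, PEO4 and PEO1/OlaR ovarian cancer cells, 600 per well, exposed 96 h at 37C to a dilution series. Viability read by CellTiter-Glo luminescence, normalized to DMSO and empty wells; activity summarized as Z-AUC.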
# Potency is the fitted concentration of half-maximal effect.
row,Compound,Potency
1,CON(C)C(=O)N1N=C(c2cc(F)ccc2F)S[C@@]1(CCCN)c1ccccc1,8.7 nM (active)
2,Cc1nc2c(-c3cnc(N)nc3)nc(N3CCOCC3)nc2n1C(C)C,436 nM (active)
3,COc1cc(N2CCC(N(C)C)CC2)ccc1Nc1ncc(Cl)c(Nc2ccccc2P(C)(C)=O)n1,436 nM (active)
4,CC(=O)c1cnc2ccc(-c3cc(Cl)c(O)c(Cl)c3)nc2c1NC1CCC(CN(C)C)CC1 (stereo not given),252 nM (active)

# Same assay, conditions: PEO1/OlaR viability, CellTiter-Glo luminescence, 96 h; stronger effect = lower value
row,Compound,Z-AUC
1,Nc1ccn([C@@H]2C(F)=C(CO)[C@@H](O)[C@H]2O)c(=O)n1,0.41 (inactive)
2,N#Cc1ccnc(N2C(=O)CC[C@H]2C(=O)N(c2cncc(F)c2)[C@H](C(=O)NC2CC(F)(F)C2)c2ccccc2Cl)c1,1.18 (inactive)
3,Cc1nnc(C(C)C)n1C1CC2CCC(C1)N2CC[C@H](NC(=O)C1CCC(F)(F)CC1)c1ccccc1 (stereo not given in full),1.09 (inactive) and 0.404 (inactive)
4,Cc1cc(Nc2ncc(Cl)c(Nc3ccccc3S(=O)(=O)C(C)C)n2)c(OC(C)C)cc1C1CCNCC1,-1.77 (inactive)
5,C=Cc1cc(O)cc2nc(-c3ccc(O)c(F)c3)oc12,0.0399 (inactive)
6,CN1CC[C@@H](NC(=O)Nc2ccc(C#N)cc2)C[C@@H]1c1nc2ccccc2[nH]1,-0.312 (inactive)
7,CCS(=O)(=O)N1CCC([C@@H](C)n2c(C)c(C(=O)NCc3c(OC)cc(C)[nH]c3=O)c3ccccc32)CC1,-0.188 (inactive)
8,CN1C(=O)N[C@@H](Cc2c[nH]c3c(Cl)cccc23)C1=O,-0.9 (inactive)
9,O=C(O)c1ccc(CCCc2ccc(OCCc3ccc(F)cc3)cc2)o1,0.294 (inactive)
10,CCCOc1ccn2c(C(C)=O)cc(-c3ccccc3S(C)(=O)=O)c2c1,2.02 (inactive)
11,COc1cc(N2CCC(O)CC2)ccc1Nc1cc(Nc2ccccc2S(=O)(=O)C(C)C)c2cc[nH]c2n1,0.976 (inactive)
12,CN(NC(=O)CC(=O)NN(C)C(=S)c1ccccc1)C(=S)c1ccccc1,1.67 (inactive)
13,CCOc1cc2ncc(C#N)c(Nc3ccc(OCc4ccccn4)c(Cl)c3)c2cc1NC(=O)/C=C/CN(C)C,0.57 (inactive)
14,COc1cc2c(Nc3ccc(Cl)c(Cl)c3F)ncnc2cc1OCC1C[C@@H]2CN(C)C[C@@H]2C1 (stereo not given in full),-0.294 (inactive)
15,COc1ncc(-c2ccc3c(Nc4cc(Oc5cc(F)cc(F)c5)cc(C(=O)O)c4)c(S(=O)(=O)NC4CC4)cnc3c2)c(OC)n1,-0.517 (inactive)
16,C[C@@H]1CCN(C(=O)CC#N)C[C@@H]1N(C)c1ncnc2[nH]ccc12,1.14 (inactive)

row,Compound,Z-AUC
1,CCOC(=O)c1ccnc(CNCC(=O)N(CC)CCN(C)C)c1,1.38 (inactive)
2,Cc1c(-c2ccnn2C)cc(C(=O)NCc2ccc(S(C)(=O)=O)cn2)c(=O)n1-c1cccc(C(F)(F)F)c1,-0.519 (inactive)
3,Cc1cccc(-c2[nH]c(CNc3ccccc3F)nc2-c2ccc3ncnn3c2)n1,-0.298 (inactive)
4,OCc1ccccc1O[C@@H]1O[C@H](CO)[C@@H](O)[C@H](O)[C@H]1O,1.58 (inactive)
5,CNc1nc(Nc2cnn([C@H]3CCN(C4COC4)C[C@@H]3F)c2Cl)ncc1C(F)(F)F,-0.479 (inactive)
6,O=C(NCC(=O)N1CC[C@H](NC2CCC(O)(c3ccc(-c4ncccn4)cn3)CC2)C1)c1cccc(C(F)(F)F)c1 (stereo not given in full),-0.56 (inactive)
7,NCc1ccc(OCCCc2sc(-c3ccc4c(c3)/C(=N/Nc3nc5ccccc5s3)CCC4)nc2C(=O)O)cc1,1.02 (inactive)
8,COc1ccc2cc(OCC3(C(=O)O)CN(C(=O)c4ccc(F)cc4)C3)ccc2c1,-0.285 (inactive)
9,Cc1nn(C)c2c1C(c1ccc(C(F)(F)F)cc1)C(C#N)=C(N)O2 (stereo not given),0.183 (inactive)
10,O=C(O)C[C@H](O)C[C@H](O)/C=C/c1c(C2CC2)nc2ccccc2c1-c1ccc(F)cc1,-0.947 (inactive)
11,CO[C@@H]1COCC[C@@H]1N[C@@H]1CC[C@@](C(=O)N2CCc3ncc(C(F)(F)F)cc3C2)(C(C)C)C1,0.278 (inactive)
12,OC[C@H]1O[C@@H](n2cnc3c2NC=NC[C@H]3O)C[C@@H]1O,-0.043 (inactive)
13,CC(C)(O)CNc1nc(Nc2ccnc(C(F)(F)F)c2)nc(-c2cccc(C(F)(F)F)n2)n1,0.352 (inactive)
14,C[C@H](CCC(=O)O)[C@H]1CC[C@H]2[C@@H]3[C@H](O)C[C@@H]4C[C@H](O)CC[C@]4(C)[C@H]3CC[C@]12C,1.79 (inactive)
15,Cc1ccc(C(=O)Nc2ccc(Oc3cc4cnn(C)c4cc3-c3cn[nH]c3)c(F)c2)c(=O)n1-c1ccc(F)cc1,-0.0237 (inactive)

# Same assay, conditions: PEO1/OlaR viability, CellTiter-Glo luminescence, 96 h; measured here: PEO1 parental Z-AUC; stronger effect = lower value
row,Compound,Z-AUC
1,Nc1ccn([C@@H]2C(F)=C(CO)[C@@H](O)[C@H]2O)c(=O)n1,-0.156
2,N#Cc1ccnc(N2C(=O)CC[C@H]2C(=O)N(c2cncc(F)c2)[C@H](C(=O)NC2CC(F)(F)C2)c2ccccc2Cl)c1,1.11
3,Cc1nnc(C(C)C)n1C1CC2CCC(C1)N2CC[C@H](NC(=O)C1CCC(F)(F)CC1)c1ccccc1 (stereo not given in full),1.65 and 0.521
4,Cc1cc(Nc2ncc(Cl)c(Nc3ccccc3S(=O)(=O)C(C)C)n2)c(OC(C)C)cc1C1CCNCC1,-0.797
5,C=Cc1cc(O)cc2nc(-c3ccc(O)c(F)c3)oc12,0.836
6,CN1CC[C@@H](NC(=O)Nc2ccc(C#N)cc2)C[C@@H]1c1nc2ccccc2[nH]1,0.0879
7,CCS(=O)(=O)N1CCC([C@@H](C)n2c(C)c(C(=O)NCc3c(OC)cc(C)[nH]c3=O)c3ccccc32)CC1,0.682
8,CN1C(=O)N[C@@H](Cc2c[nH]c3c(Cl)cccc23)C1=O,-0.75
9,O=C(O)c1ccc(CCCc2ccc(OCCc3ccc(F)cc3)cc2)o1,0.863
10,CON(C)C(=O)N1N=C(c2cc(F)ccc2F)S[C@@]1(CCCN)c1ccccc1,-2.66
11,CCCOc1ccn2c(C(C)=O)cc(-c3ccccc3S(C)(=O)=O)c2c1,1.76
12,COc1cc(N2CCC(O)CC2)ccc1Nc1cc(Nc2ccccc2S(=O)(=O)C(C)C)c2cc[nH]c2n1,1.41
13,Cc1nc2c(-c3cnc(N)nc3)nc(N3CCOCC3)nc2n1C(C)C,-1.56
14,CN(NC(=O)CC(=O)NN(C)C(=S)c1ccccc1)C(=S)c1ccccc1,1.08
15,CCOc1cc2ncc(C#N)c(Nc3ccc(OCc4ccccn4)c(Cl)c3)c2cc1NC(=O)/C=C/CN(C)C,0.366
16,COc1cc2c(Nc3ccc(Cl)c(Cl)c3F)ncnc2cc1OCC1C[C@@H]2CN(C)C[C@@H]2C1 (stereo not given in full),-0.529
17,COc1ncc(-c2ccc3c(Nc4cc(Oc5cc(F)cc(F)c5)cc(C(=O)O)c4)c(S(=O)(=O)NC4CC4)cnc3c2)c(OC)n1,-0.369
18,C[C@@H]1CCN(C(=O)CC#N)C[C@@H]1N(C)c1ncnc2[nH]ccc12,0.765

row,Compound,Z-AUC
1,CCOC(=O)c1ccnc(CNCC(=O)N(CC)CCN(C)C)c1,0.751
2,Cc1c(-c2ccnn2C)cc(C(=O)NCc2ccc(S(C)(=O)=O)cn2)c(=O)n1-c1cccc(C(F)(F)F)c1,-0.353
3,Cc1cccc(-c2[nH]c(CNc3ccccc3F)nc2-c2ccc3ncnn3c2)n1,0.223
4,OCc1ccccc1O[C@@H]1O[C@H](CO)[C@@H](O)[C@H](O)[C@H]1O,1.17
5,CNc1nc(Nc2cnn([C@H]3CCN(C4COC4)C[C@@H]3F)c2Cl)ncc1C(F)(F)F,-0.0727
6,O=C(NCC(=O)N1CC[C@H](NC2CCC(O)(c3ccc(-c4ncccn4)cn3)CC2)C1)c1cccc(C(F)(F)F)c1 (stereo not given in full),-0.577
7,COc1cc(N2CCC(N(C)C)CC2)ccc1Nc1ncc(Cl)c(Nc2ccccc2P(C)(C)=O)n1,-1.75
8,NCc1ccc(OCCCc2sc(-c3ccc4c(c3)/C(=N/Nc3nc5ccccc5s3)CCC4)nc2C(=O)O)cc1,1.09
9,COc1ccc2cc(OCC3(C(=O)O)CN(C(=O)c4ccc(F)cc4)C3)ccc2c1,-0.144
10,Cc1nn(C)c2c1C(c1ccc(C(F)(F)F)cc1)C(C#N)=C(N)O2 (stereo not given),1.31
11,O=C(O)C[C@H](O)C[C@H](O)/C=C/c1c(C2CC2)nc2ccccc2c1-c1ccc(F)cc1,-0.553
12,CC(=O)c1cnc2ccc(-c3cc(Cl)c(O)c(Cl)c3)nc2c1NC1CCC(CN(C)C)CC1 (stereo not given),-1.7
13,CO[C@@H]1COCC[C@@H]1N[C@@H]1CC[C@@](C(=O)N2CCc3ncc(C(F)(F)F)cc3C2)(C(C)C)C1,1.21
14,OC[C@H]1O[C@@H](n2cnc3c2NC=NC[C@H]3O)C[C@@H]1O,0.0818
15,CC(C)(O)CNc1nc(Nc2ccnc(C(F)(F)F)c2)nc(-c2cccc(C(F)(F)F)n2)n1,0.62
16,C[C@H](CCC(=O)O)[C@H]1CC[C@H]2[C@@H]3[C@H](O)C[C@@H]4C[C@H](O)CC[C@]4(C)[C@H]3CC[C@]12C,0.809
17,Cc1ccc(C(=O)Nc2ccc(Oc3cc4cnn(C)c4cc3-c3cn[nH]c3)c(F)c2)c(=O)n1-c1ccc(F)cc1,0.144
